Sampled rows, rich in hits. Any-hit rate of the full collection: about 1.7%.
ALOX15B inhib: qHTS Assay for Inhibitors of 15-hLO-2 (15-human lipoxygenase 2); Polyunsaturated fatty acid lipoxygenase ALOX15B (Homo sapiens), O15296; purified 15hLO-2, xylenol orange hydroperoxide absorbance; Potency, µM (titrated, usually from 57.1 µM), most hits filed as inhibitors; 110,000 tested, 0.56% active; AID 881, 2007; also: nearly all actives have a fitted effect of over 60% in size
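Purified human 15hLO-2 (50 nM) preincubated 15 min with compound, then 45 uM arachidonic acid for 90 min at RT in 25 mM Hepes pH 7.5, 0.01% Triton X-100. Hydroperoxide detected by Fe-xylenol orange; 573/405 nm absorbance ratio.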
Caspase-1 inhib: qHTS Assay for Allosteric/Competitive Inhibitors of Caspase-1; P29466; Caspase-1 enzyme, Ac-WEHD-AFC fluorogenic rate; Potency, µM (series often up to 57.5 µM), usual class: inhibitors; 75,000 tested, 0.03% active
Casp7 inh: qHTS Assay for Allosteric/Competitive Inhibitors of Caspase-7; AID 889, 2007; P55210; Potency, µM (highest dose often 57.5 µM), most hits filed as inhibitors; recombinant caspase-7, Ac-DEVD-AFC fluorescence rate; 75,000 tested, 0.02% active; active = well fitted inhibition curve with a large enough effect in the main read-out, with a control signal flat, not every such curve was filed as active; inconclusive = small, poorly fitted or top-dose-only effect, or a change in a side signal
15-hLO inh: qHTS Assay for Inhibitors of 15-hLO (15-human lipoxygenase); AID 887, 2007; Polyunsaturated fatty acid lipoxygenase ALOX15 (Homo sapiens), P16050; purified 15hLO-1, xylenol orange hydroperoxide absorbance; Potency, µM (doses to about 57.1 µM), usual class: inhibitors; 74,000 tested, 1.4% active; also: nearly all actives have a fitted effect of over 55% in size
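Hydroperoxide formed from arachidonic acid (50 uM) by purified human 15hLO-1 (40 nM) oxidizes ferrous iron, and the ferric-xylenol orange complex is read at 573 versus 405 nm. Compounds were preincubated 15 min; reaction ran 6 min at room temperature.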
ERK AVP block: qHTS Assay for Inhibitors of the ERK Signaling Pathway using a Homogeneous Screening Assay; AID 995, 2007; HEK293-V1b, vasopressin-stimulated pERK AlphaScreen; 72,000 tested, 0.99% active; Potency, µM (top dose mostly 57.5 µM), most hits filed as inhibitors; also: nearly all actives have a fitted effect of over 55% in size
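qHTS, compounds titrated on V1b-expressing HEK293 cells. Preincubation 30 min at 37C, vasopressin 25 nM for 5 min, lysis 10 min, bead incubation 5 hr at room temperature.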
Numbers stand for hits; . = inactive; ? = inconclusive; / = not tested or not shown; [ ] = another dose, or the depositor's remark. Unless noted, calls follow the shape of the dose curve; as a rule, active = well fitted curve in the direction sought with a large enough effect; inconclusive = small, poorly fitted or top-dose-only effect, or another doubt; inactive = no such curve, though single readings can be large; an effect the other way counts as inactive or inconclusive.

SMILES	ALOX15B inhib	Caspase-1 inhib	Casp7 inh	15-hLO inh	ERK AVP block
CCCC(c1nnnn1Cc1ccc(F)cc1)N1CCN(C2CCCCC2)CC1 (stereo unspecified)	.	.	.	?	32µM
C=Cc1cccc(C)c1	.	.	.	.	.
COc1ccc(C)cc1S(=O)(=O)NCCC1=CCCCC1	.	/	/	/	/
COc1nc(Nc2cccc(C)c2)nc(N2CCCCC2)n1	.	.	.	3.98µM	.
Cc1nc2ncnn2c(Nc2ccc3c(c2)OCO3)c1Cc1ccccc1	.	.	.	.	25.1µM
CC1CCCCN1c1nc(-c2ccncc2)nc2ccccc12 (stereo unspecified)	.	.	.	?	32µM
COc1ccc(CC(=O)Nc2cccc(-c3nnc(-c4ccc(C)cc4)o3)c2)cc1OC	/	.	.	.	7.9µM
CCCCC(=O)Nc1ccc(N2CCN(C(=O)CC)CC2)cc1	.	.	.	.	25µM
Cc1n[nH]c(C)c1-c1nc2ccccc2[nH]1	/	.	.	.	.
CCC1c2ccc(C)n2CCN1C(=O)Nc1ccccc1OC (stereo unspecified)	/	?	.	3.2µM	.
N#Cc1c(N)nc(SCC(=O)OCc2ccccc2)c(C#N)c1-c1ccco1	.	?	?	16µM	.
CCN(CC)CC[n+]1ccc2c(C)c3[nH]c4ccc(O)cc4c3c(C)c2c1	.[11.4 µM]	.[11.5 µM]	.[11.5 µM]	?	.[11.5 µM]
COCCSc1nc2c(c(=O)[nH]c(=O)n2C)n1CCC(C)C	.	/	/	/	/
Cc1cc(/C=N/NC(=O)Cn2c3ccccc3c(=O)c3ccccc32)c(C)n1-c1ccccc1	4µM	/	/	/	/
O=c1cc(-c2ccc(O)c(O)c2)oc2ccccc12	?	.	.	1.6µM	7.9µM
CN(C)C1CCN(C(=O)c2ccc(-n3c(=O)c(=O)[nH]c4ccccc43)cc2)C1 (stereo unspecified)	/	.	.	.	/
COc1ccccc1C(=O)n1nc(-c2ccc(Cl)cc2)nc1N	.	.	.	12.6µM	.
O=C(NCCC1=CCCCC1)C1CCCN(S(=O)(=O)c2cccc3cccnc23)C1 (stereo unspecified)	.	.	.	20µM	.
COc1ccc(CC(=O)Nc2cccc(-c3nnc(-c4ccccc4)o3)c2)cc1OC	.	.	.	.	5µM
N[C@H](CCC(=O)NCS(=O)(=O)O)C(=O)O	.	.	.	.	.
N#Cc1cccc(-c2nccc(-n3ccnc3)n2)c1	?	.	.	10µM	?
COC1C=CO[C@@]2(C)Oc3c(C)c(O)c4c(O)c(c(C=NN5CCN(C)CC5)c(O)c4c3C2=O)NC(=O)/C(C)=C\C=CC(C)C(O)[C@@H](C)C(O)C(C)[C@H](OC(C)=O)C1C (stereo partly specified)	20µM	.	.	?	?
CCOC(=O)c1c(NC(=O)CN2CCOCC2)sc2c1CCCC2	.	.	.	25µM	?
CCOc1cccc(Nc2cc3n(c(=O)n2)CCc2cc(OC)c(OC)cc2-3)c1	.	/	/	/	/
O=C1C(Cl)=C(N2CCCCC2)C(=O)N1c1ccccc1Cl	.	?	.	?	.
SMILES	ALOX15B inhib	Caspase-1 inhib	Casp7 inh	15-hLO inh	ERK AVP block
COc1cc2c(C=O)c3c4c(cc(OC)c(OC)c4c2cc1OC)CCN3C	32µM	?	.	?	?
Cn1c(=O)c2c(nc(NCc3ccco3)n2C/C=C/c2ccccc2)n(C)c1=O	.	.	.	.	32µM
CCC(=O)Nc1nc2ccc(NC(C)=O)cc2s1	.	.	.	.	.
NC[C@@H]1O[C@@H](O[C@H]2[C@@H](O)[C@H](O[C@@H]3[C@H](O)[C@H](N)C[C@H](N)[C@H]3O[C@@H]3O[C@@H](CO)[C@H](O)[C@H](O)[C@@H]3N)O[C@H]2CO)[C@H](N)[C@H](O)[C@@H]1O	.	.	.	.	.
CCn1c2ccccc2c2cc(NC(=O)c3ccc(Br)o3)ccc21	3.16µM	/	/	/	/
COc1ccc(N2CCN(C(=O)C(Cc3ccccc3)n3cccc3)CC2)cc1 (stereo unspecified)	.	.	.	25µM	25µM
Cc1ccc(C2C3=C(CC(C)(C)CC3=O)Nc3[nH]c(=S)[nH]c(=O)c32)cc1 (stereo unspecified)	?	.	.	20µM	.
Cc1cc(C(=O)CSc2nnc(-c3cccnc3)n2-c2ccccc2F)c(C)n1C	.	.	.	16µM	.
Cc1cc(C(=O)CSc2nc3ccc(Cl)cc3[nH]2)c(C)n1C	.	?	.	25µM	.
Cn1c(=O)n(CCc2ccccc2)c(=O)c2c1nc1n2CCCN1Cc1ccccc1	.	.	.	?	?
CN1CCN(CN2C(=O)C3C4C=CC(C3C2=O)C2C3C(=O)N(CN5CCN(C)CC5)C(=O)C3C42)CC1 (stereo unspecified)	.[11.4 µM]	.[11.5 µM]	.[11.5 µM]	.[11.4 µM]	.[11.5 µM]
S=C(NCCC(c1ccccc1)c1ccccc1)Nc1ccc(Cl)cc1	25.1µM	/	/	/	/
Cn1c(=O)n(CCc2ccccc2)c(=O)c2c1nc1n2CCCN1CCc1ccccc1	.	.	.	.	13µM
Cc1[nH]nc2c1-c1nc3ccccc3nc1C(C)(C)C2	.	.	.	.	13µM
CCc1c(C)nc2ncnn2c1NCCc1ccccc1	.	/	/	/	/
COc1c2ccccc2nc2occc12	.	.	.	.	.
O=C(c1ccccc1)c1ccc(N2CCOCC2)c(F)c1	.	.	.	32µM	?
CN/C=C1\C(=O)C(C)(C)Oc2ccc3ccc(=O)oc3c21	.	.	.	.	.
COc1cc2c(cc1OC)-c1cc(Nc3ccc4c(c3)OCCO4)nc(=O)n1CC2	.	.	.	.	10µM
CS(=O)(=O)Nc1cccc(-c2nccc(-n3ccnc3)n2)c1	?	.	.	20µM	.
COC(=O)C1=C(C)NC(C)=C([N+](=O)[O-])[C@@H]1c1ccccc1C(F)(F)F	.[0.0915 µM]	.	.	.	.
COc1ccc(Oc2ncc3nc(-c4ccc(F)cc4)c(=O)n(CCC#N)c3n2)cc1	.	?	?	.	.
COc1cc2c(cc1OC)-c1cc(OCc3cccnc3)nc(=O)n1CC2	.	.	.	.	13µM
Cc1cc(C(=O)CSc2nnc(-c3ccccc3)n2C)c(C)n1C	.	.	.	.	.
CCN(CC)C(=O)c1cc2sc3ccccc3c2s1	.	.	.	25µM	.
SMILES	ALOX15B inhib	Caspase-1 inhib	Casp7 inh	15-hLO inh	ERK AVP block
CC(=O)c1c(OC(=O)c2ccco2)c2ccccc2n1C	.	.	.	25µM	.
COc1cc2cc(C(c3nnnn3C3CCCC3)N3CCc4ccccc43)c(=O)[nH]c2cc1OC (stereo unspecified)	.	.	.	20µM	?
N#Cc1c(N)nc(SCc2ccccc2)c(C#N)c1-c1ccco1	?	.	.	?	.
COc1cccc(-c2cc(NCc3ccccc3)ncn2)c1	.	.	.	.	5µM
c1cncc(CNc2cc(-c3ccoc3)ncn2)c1	.	.	.	25µM	.
CCCC(=O)Nc1ccc(N2CCN(C(=O)CCC)CC2)cc1	.	.	.	.	.
COCCn1c(=O)c(-c2cccc(C#N)c2)nc2cnc(Oc3ccc(OC)cc3)nc21	.	.	.	.	?
